PubChem BioAssay (NCATS)
Inconclusive results are not listed. A number with no mark means an inactive call. The source made the active and inactive calls. Calls come from the whole dose curve; as a rule, active = well fitted cell-killing curve with a large enough effect; inconclusive = small, poorly fitted or top-dose-only effect, or effect the other way; inactive = no such curve, though single readings can be large or run the other way.

Assays:
[1] = Viability qHTS for spleen associated tyrosine kinase inhibitor (SYKi) naive MV4-11 cells (AID 1963823); note: nearly all actives have a fitted effect of over 40% in size
Procedure, shortened: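 Cells: MV4-11, SYK inhibitor naive, 500 per well. Treatment: library compounds, 72 hr, 37 C, 5% CO2. Read-out: CellTiter-Glo luminescence after 10 min RT.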

[2] = Viability qHTS for spleen associated tyrosine kinase inhibitor (SYKi) drug resistant MV4-11 cells (AID 1963824); note: nearly all actives have a fitted effect of over 35% in size
Procedure, shortened: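 SYK-inhibitor-resistant MV4-11 AML cells were seeded at 500 per well onto compound and cultured 72 hours (37 °C, 5% CO2). CellTiter-Glo was then added, and after 10 min at room temperature, luminescence gave viability.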
Potency is the fitted concentration of half-maximal effect.

Structure (SMILES): CC(C)C(=O)OCC(=O)[C@@]12O[C@H](C3CCCCC3)O[C@@H]1C[C@H]1[C@@H]3CCC4=CC(=O)C=C[C@]4(C)[C@H]3[C@@H](O)C[C@@]12C
- Potency [1]: 5900 nM (active)
- Potency [2]: 2950 nM (active)

Structure (SMILES): COc1ccc(C[C@H](N)C(=O)N[C@@H]2[C@H](O)[C@H](n3cnc4c(N(C)C)ncnc43)O[C@@H]2CO)cc1
- Potency [1]: 184 nM (active)
- Potency [2]: 184 nM (active)

Structure (SMILES): Cc1nc2cc(-c3cc(F)cc(C#N)c3)ccc2s1
- Potency [1]: inactive
- Potency [2]: inactive

Structure (SMILES): CC1=CC(=O)C(=C(C)C)CC2C1CCC2(C)O (stereo not drawn)
- Potency [1]: inactive
- Potency [2]: inactive

Structure (SMILES): COc1cc2c(cc1O)CC[C@H]1[C@@H]2CC[C@]2(C)[C@H](O)CC[C@@H]12
- Potency [1]: 580 nM (active)
- Potency [2]: 731 nM (active)

Structure (SMILES): Cc1cc(O)c(C(C)C)cc1O[C@@H]1O[C@H](CO)[C@@H](O)[C@H](O)[C@H]1O
- Potency [1]: inactive
- Potency [2]: inactive

Structure (SMILES): CC1CCC2(C(=O)OC3OC(CO)C(O)C(O)C3O)CCC3(C(=O)O)C(=CCC4C5(C)CCC(OC6OC(C)C(O)C(O)C6O)C(C)(C)C5CCC43C)C2C1C (stereo not drawn)
- Potency [1]: inactive
- Potency [2]: inactive

Structure (SMILES): C[C@H]1[C@H](C)CC[C@]2(C(=O)O[C@@H]3O[C@H](CO)[C@@H](O)[C@H](O)[C@H]3O)CC[C@]3(C(=O)O)C(=CCC4[C@@]5(C)CC[C@H](O[C@@H]6O[C@H](CO)[C@@H](O)[C@H](O)[C@H]6O)C(C)(C)C5CC[C@]43C)[C@H]12 (stereo partly drawn)
- viability (% of control) [1]: 69.7% [at 9.25 µM]
- viability, % of control [2]: 96% [at 9.25 µM]

Structure (SMILES): O=C(Nc1ccccc1)N1CCN(c2nc(-c3ccccc3)ns2)CC1
- Potency [1]: 14600 nM (active)
- Potency [2]: 16400 nM (active)
